# Bioassay records (PubChem BioAssay)
# Hits are enriched below; roughly 2.4% of the tested compounds scored in any of these assays.
# ULK1 primary: human ULK1 kinase inhibition, primary screen; hit rate 1.9% among 30,000; AID 1259251; O75385; inhibition, % at 5.96 µM; AlphaScreen Atg13 phosphorylation by ULK1, luminescence; in the data active = inhibition above about 43%;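 also: 0% = median of compound wells and 100% = no enzyme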
# ASK1 primary: inhibitors of human ASK1 kinase. AlphaScreen MKK6 phosphorylation by ASK1, luminescence. inhibition, % at 7.44 µM. hit rate 0.99% among 22,000; in the data active = inhibition above about 35%;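 also: 0% = median of compound wells and 100% = no enzyme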
# Numbers without * were called inactive; . = not tested or not shown; ! = a repeat was not active.
SMILES,ULK1 primary,ASK1 primary
C=C1c2c(Cl)ccc(O)c2C(O)=C2C(=O)[C@]3(O)C(O)=C(C(N)=O)C(=O)[C@@H](N(C)C)[C@@H]3[C@@H](O)[C@H]12,72*,.
CCN(CC)C(=O)C1CCCN(c2cc(C(=O)Nc3ccccc3)ccn2)C1 (centres undefined),-2,6
Cn1c(Nc2nc(NCCc3ccc(O)cc3)c3ncn(C4CCCCC4)c3n2)nc2ccccc21,44*,-2
O=C(O)c1ccc(OCCN2CCCCC2)cc1,-7,.
Cc1ccc(-c2cccc3cnc(Nc4cccc(C(=O)NC5CC5)c4)nc23)cn1,59*,-28
N#Cc1cc(-c2ccnc(Nc3ccc(N4CCC(O)CC4)cc3)n2)cc(N2CCOCC2)c1,-62,32
c1ccc(Nc2ccnc(Nc3ccncn3)n2)cc1,45*,16
CC(C)n1cnc2c(Nc3ccccc3)nc(NCc3cccnc3)nc21,54*,3
O=C(NCc1cccnc1)c1ccc2nc(Br)sc2c1,45*,11
COc1cc2nc(Nc3ccc(N4CCOCC4)cc3)nc(NCCc3ccc(O)cc3)c2cc1OC,-9,23
Cc1ncn(-c2ccc(Nc3nccc(-c4ccc(S(C)(=O)=O)cc4)n3)cc2)n1,2,-12
FC(F)(F)c1cc(-c2ccnc(Nc3ccc(N4CCOCC4)nc3)n2)cc(N2CCOCC2)c1,8,16
CC(=O)Nc1ccc(Nc2nc(Cl)nc3c2ncn3C(C)C)cc1,47*,-19
Cc1ncn(-c2ccc(Nc3ncc4cccc(-c5ccn(C)n5)c4n3)cc2)n1,89*,-74
Cn1cc(-c2ccc3cnc(Nc4ccccc4)cc3c2)cn1,66*,-30
O=C1Cc2cc(NC(=O)c3ccc(Br)cc3)ccc2N1,-14,.
Nc1nc(N2CCc3ccccc3C2)nc2nc[nH]c12,24,-7
O=C(CCl)Nc1ccc2nsnc2c1,2,.
CN1CCc2cccc3c2[C@H]1Cc1ccc(O)c(O)c1-3,46*,.
O=C(Cc1csc(NC(=O)c2ccccc2)n1)Nc1ccc(F)c(F)c1,-7,.
CCNc1nc(C(=O)Nc2ccc(N3CCOCC3)cc2)cs1,-10,-22
COc1cc(N2CCOCC2)ccc1Nc1cc(Nc2ccccc2NC(C)=O)c(C(F)(F)F)cn1,88*,11
O=C(NCc1ccccc1)c1ccc2cnc(Nc3ccc(-n4cnc(N5CCOCC5)n4)cc3)nc2c1,37,9
CNS(=O)(=O)c1ccccc1Nc1nc(Nc2cc(OC)ccc2OC)ncc1Br,64*,-3
O=C(c1cccc(Nc2ccc3[nH]ncc3c2)n1)N1CCOCC1,48*,-1
SMILES,ULK1 primary,ASK1 primary
O=C(NCc1ccccc1)c1ccnc(N2CCOCC2)c1,-1,-2
Cn1cc(-c2ccc3cnc(Nc4ccc(-n5cnc(N6CCOCC6)n5)cc4)nc3c2C(F)(F)F)cn1,33,-74
CC(O)c1ccc(Nc2nccc(-c3ccc(NS(C)(=O)=O)cc3)n2)cc1 (centres undefined),69*,-7
O=C1CCCN1CCCNc1ccnc(Nc2ccc(C(F)(F)F)cc2)n1,6,-9
O=C(NCCc1ccc(O)cc1)c1cccc(NCc2ccc3c(c2)OCO3)n1,-9,-9
C#Cc1ccc(NC(=O)C2COc3ccc(OC)cc3C2)cc1 (centres undefined),-8,2
COc1cc2nc(-c3c(C)noc3C)nc(NCc3nc4ccccc4[nH]3)c2cc1OC,-2,-15
NC(=O)CC(NS(=O)(=O)c1cccc2nsnc12)C(=O)O (centres undefined),-4,.
C[C@@H](N)C1CCC(C(=O)Nc2ccncc2)CC1 (some centres undefined),64*,15
COc1cc2nc(Nc3ccccc3)nc(Nc3ccc(NC(C)=O)cc3)c2cc1OC,-5,3
CC(=O)Nc1ccc(Nc2nc(N3CCN(c4ccccn4)CC3)nc3c2ncn3Cc2ccc(C(F)(F)F)cc2)cc1,-58,6
Cc1cc(Nc2ccc(OCCN3CCCCC3)cc2)nc(-c2ccc(N(C)C)cc2)n1,24,22
CC(C)n1cnc2c(NCCOc3ccccc3)nc(Nc3ccccn3)nc21,-14,-17
CC(C)Sc1nc2c(c(=O)[nH]c(=O)n2C)n1Cc1cccc(Br)c1,2,.
CNC(=O)c1ccc2cnc(Nc3ccc(-n4cnc(N5CCOCC5)n4)cc3)nc2c1,50*,-45
COc1cc(Nc2nc(Nc3cnccn3)nc3c2ncn3-c2ccsc2)cc(OC)c1OC,8,-11
N[C@H](C(=O)O)[C@H](O)c1ccc(O)c(O)c1,89*,.
N[C@@H](Cc1ccc(O)c(O)c1)C(=O)O,32,.
COc1cc(Nc2cc(NCCN(C(C)C)C(C)C)ncn2)cc(OC)c1OC,9,-7
Cc1cnc(Nc2ccc(-n3ccnc3)cc2)nc1NC1CC1,52*,9
CCOC(=O)C(C)(N)Cc1ccc(O)c(O)c1 (centres undefined),-13,.
O=C(NCc1cccnc1)c1cnc(Nc2ccc(C(F)(F)F)cc2)s1,3,11
Cc1ccc(C(=O)N[C@H]2CCN(S(=O)(=O)c3cccc4c(C)cncc34)C2)cc1F,-2,0
CNC(=O)c1ccccc1Nc1cc(Nc2ccc3c(c2)OCO3)ncc1C(F)(F)F,78*,-4
COc1cc2nc(NC3CCN(Cc4ccccc4)CC3)nc(Nc3cc(OC)c(OC)c(OC)c3)c2cc1OC,-7,17
SMILES,ULK1 primary,ASK1 primary
O=C1CCCN1CCn1cnc2c(NCc3ccccc3)nc(Nc3ccncc3)nc21,8,0
NC1CCC(C(=O)Nc2ccc3[nH]ncc3c2)CC1 (centres undefined),55*!,14
CCCCC(CC)COC(=O)C(C#N)=C(c1ccccc1)c1ccccc1 (centres undefined),-8,.
Cn1cc(-c2cccc3cnc(Nc4ccc(-n5cnc(N6CCOCC6)n5)cc4)nc23)cn1,15,17
O=C(CC1CCCCC1)Nc1nnc2n1CCCS2,8,.
Cn1cc(-c2ccc3cnc(Nc4ccc(-n5ccnc5)cc4)nc3c2)cn1,88*,-4
CNC(=O)c1ccccc1Nc1nc(Nc2ccc(N3CCOCC3)c(F)c2)ncc1Cl,90*,-60
Cc1ncn(-c2ccc(Nc3ncc4cccc(-c5cnn(-c6ccccc6)c5)c4n3)cc2)n1,16,10
CC(C)n1cnc2c(NC3CC3)nc(Nc3ccc(C(F)(F)F)cc3)nc21,15,16
CNC(=O)c1ccccc1Nc1cc(Nc2ccc(-c3cncnc3)cc2OC)ncc1C(F)(F)F,86*,-8
COc1cc(Nc2ncc(C)c(NCCN(C(C)C)C(C)C)n2)cc(OC)c1OC,7,-5
Cc1ccc(S(=O)(=O)/N=C2/C(Cl)=C(Cl)C(=O)c3ccccc32)cc1,-2,.
CCNC(=O)Nc1ccc(-n2nnc3cc(C(F)(F)F)cnc32)cc1,6,.
CC(=O)Nc1cc(-c2ccnc(N)n2)ccc1NC(=O)COc1cccc(C)c1,11,1
Cc1nn(C)c(C)c1-c1cccc(C(=O)NCc2cccnc2)n1,-9,4
Cn1cc(-c2nc(Nc3ccc(-n4cnc(N5CCOCC5)n4)cc3)ncc2F)cn1,19,-37
FC(F)(F)c1ccc(Cn2cnc3c(NCc4cccc(C(F)(F)F)c4)nc(NCCN4CCOCC4)nc32)cc1,23,9
N#Cc1cc(-c2ccnc(Nc3ccc(-n4cnc(N5CCC(O)CC5)n4)cc3)n2)ccc1N1CCC(O)CC1,72*,-9
c1cncc(CNc2nc(NC3CC3)c3[nH]cnc3n2)c1,-6,-4
c1cncc(Nc2nc(NC3CC3)c3[nH]cnc3n2)c1,60*,-45
